Experimental data from PubChem BioAssay (NCI).
This is part of a sample that, as a whole, favours compounds with a hit. Of some 79,000 tested, about 15% had one in any assay. Cut-off read from the data, not from the text of the source: active = growth inhibition above about 70%; inactive = the rest.

Legend:
[1] = NCI Yeast Anticancer Drug Screen. Data for the rad50 strain (AID 155);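 note: 0% = growth of vehicle-only cultures of the same strain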; details: S. cerevisiae rad50 strain growth inhibition; at 50.0 µM; stronger effect = higher value
Outline: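 Inhibition values express reduced yeast growth in compound-treated cultures relative to vehicle-treated controls.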

[2] = NCI Yeast Anticancer Drug Screen. Data for the mec2-1 strain (AID 157); details: S. cerevisiae mec2-1 strain, at 50.0 µM, stronger effect = higher value
Outline: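 Vehicle-treated cultures served as reference for growth inhibition of compound-exposed mec2-1 yeast.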

[3] = NCI Yeast Anticancer Drug Screen. Data for the sgs1 mgt1 strain (AID 161);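 note: 0% = growth of cultures given vehicle only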; details: S. cerevisiae sgs1 mgt1 strain, at 50.0 µM, stronger effect = higher value
Outline: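 Inhibition of yeast growth, normalised to vehicle-treated controls, is reported for a strain bearing genetic alterations in DNA damage repair.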

[4] = NCI Yeast Anticancer Drug Screen. Data for the cln2 rad14 strain (AID 165);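 note: 0% = growth equal to vehicle treated cultures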; details: S. cerevisiae cln2 rad14 strain, at 50.0 µM, stronger effect = higher value
Outline: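 Each compound was tested on cln2 rad14 yeast. Inhibition of growth was calculated against vehicle-exposed controls.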

[5] = NCI Yeast Anticancer Drug Screen. Data for the bub3 strain (AID 167); details: S. cerevisiae bub3 mutant strain, at 50.0 µM, stronger effect = higher value
Outline: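 Steps: expose the mutant yeast strain to compound; grow alongside vehicle-treated cultures; measure growth; express inhibition against the vehicle cultures.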

[6] = NCI Yeast Anticancer Drug Screen. Data for the mlh1 rad18 strain (AID 175); details: S. cerevisiae mlh1 rad18 strain growth inhibition; at 50.0 µM; stronger effect = higher value
Outline: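 Vehicle-treated cultures served as the reference for growth inhibition in a yeast strain carrying DNA damage repair alterations exposed to each compound.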

Measured: growth inhibition

COc1cccc(N=N/C(=N/NC(=O)c2cc(Cl)ccc2O)c2ccc(N(CCC#N)CCC#N)cc2C)c1
inactive: [1] -18.9% | [2] -16.8% | [3] -18.9% | [4] -18.6% | [5] -17.9% | [6] -47.6%

Cc1cccc(C)c1NC(=O)Nc1cccc(C#N)c1
inactive: [1] -0.3% | [2] -10.8% | [3] 7.35% | [4] 15.3% | [5] -0.55% | [6] 17.4%

CCOC(=O)C(CSC(=O)c1ccccc1)NC(=O)OCc1ccccc1 (stereo unspecified)
inactive: [1] 40.4% | [2] -3.35% | [3] 21.2% | [4] -29.6% | [5] 2.65% | [6] 20.1%

COC(=O)c1ccccc1NN=Nc1ccccc1Cl
inactive: [1] 3.5% | [2] -17.7% | [3] -0.95% | [4] 8.3% | [5] 6.4% | [6] 11.1%

CCOC(=O)C12CCC(C(=O)OCC)(CC13OCCO3)C1(C2)OCCO1
inactive: [1] 11.1% | [2] 9.95% | [3] 10% | [4] 5.55% | [5] 7.35% | [6] 15.9%

CCOc1nc(N)nc(C)c1N=Nc1ccc(C)cc1
inactive: [1] 1.75% | [2] -8.45% | [3] -4.5% | [4] -34.4% | [5] -5.05% | [6] 2.45%

C/C(=N\N=P(c1ccccc1)(c1ccccc1)c1ccccc1)c1ccccc1
inactive: [1] 5.15% | [2] -6.5% | [3] 9.35% | [4] -1.4% | [5] 2.6% | [6] -14.3%

COC(=O)C(=[N+]=[N-])C(=O)c1ccc([N+](=O)[O-])cc1
inactive: [1] 65.5% | [2] 23.9% | [3] 40.1% | [4] 41.8% | [5] 20.6% | [6] 42.3%

c1ccc(C2=NC3CCCCC3S2)cc1 (stereo unspecified)
inactive: [1] 2.95% | [2] -10.6% | [3] 3.7% | [4] -32.3% | [5] -5.55% | [6] -2.75%

O=C1C=C(Nc2ccccc2C(=O)c2ccccc2)c2ccccc2C1=O
inactive: [1] 18.9% | [2] -30.4% | [3] 6.65% | [4] 4.9% | [5] 14.8% | [6] 2.4%

Cc1ccc(-c2ccno2)cc1
inactive: [1] 1.7% | [2] 3.15% | [3] 1.25% | [4] -14.3% | [5] -8.3% | [6] 2.25%

CC(=O)/C=C/C=C\C=C/N=C(c1ccccc1)c1ccccc1
inactive: [1] -7.5% | [2] -1.1% | [3] -2.7% | [4] 3% | [5] 26.1% | [6] -3.85%

CCC[C@@H]1C[C@@H](OC(=S)SC)C[C@H]2CCC(=O)N12
inactive: [1] -3.1% | [2] -9.6% | [3] -7.85% | [4] -4.9% | [5] 44.9% | [6] -16.6%

COc1ccc(CCNC(=O)CCC2CCN(CCc3ccc(OC)c(OC)c3)CC2)cc1OC
inactive: [1] 16.2% | [2] -2.05% | [3] 1.65% | [4] 22.4% | [5] -1.5% | [6] 3.6%

OCc1ccc2ccc3ccc(CO)nc3c2n1
inactive: [1] 14.4% | [2] 15.4% | [3] 5.6% | [4] -25.4% | [5] 15.4% | [6] 13.9%

CSCCC(NC(=O)NS(=O)(=O)c1ccc(C)cc1)C(=O)O (stereo unspecified)
inactive: [1] -4.3% | [2] -16.1% | [3] -2.3% | [4] 20.2% | [5] 6.45% | [6] 9.55%

Cc1ccc2cccc(OCC(=O)O)c2n1
inactive: [1] 5.7% | [2] 13.4% | [3] 6.1% | [4] 3.45% | [5] -8.45% | [6] 13.3%

COc1cccc(C(=O)c2ccc(OC)cc2C(=O)O)c1
inactive: [1] 5.95% | [2] -10.2% | [3] -2.8% | [4] -31.9% | [5] 4.3% | [6] 0.85%

CC(=O)[CH-]C(=O)Nc1ccccc1.CC(=O)[CH-]C(=O)Nc1ccccc1.CC[O-].CC[O-].[Ti+4]
inactive: [1] -16.4% | [2] 14.3% | [3] 11.3% | [4] 21% | [5] 12.8% | [6] 12.7%

CN1CCc2ccccc2/C(=C(/O)c2ccccc2)C1=O
inactive: [1] 28.8% | [2] 7.15% | [3] 12.3% | [4] 24.9% | [5] 13.3% | [6] 10.1%

Cn1c(=O)c2c(nc(NN)n2C)n(C)c1=O
inactive: [1] 1.15% | [2] -10.8% | [3] -2.65% | [4] -25% | [5] 10.9% | [6] 4.7%
